In the library only some 19% were active in any assay of this set; here they are far more common.
DT40 TDP1 CPT: growth inhibition of DT40 Tdp1-/-;hTDP1 cells with camptothecin (screen for TDP1 inhibitors); chicken DT40 Tdp1-/-;hTDP1 cells + 20 nM CPT, ATP luminescence, 48 h; Potency, µM (top dose mostly 46.2 µM), without a hit: at the top dose activity change, negative = growth inhibition, actives largely listed as inhibitors; 420,000 compounds, 12% hits; note: potency is the fitted concentration of half-maximal effect; % is set by controls: 0 for no effect and ±100 for the full control effect; nearly all actives have a fitted effect of over 55% in size
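Chicken DT40 Tdp1-/- cells complemented with human TDP1, 400 cells/well, exposed to compounds plus 20 nM camptothecin for at least 48 h at 37 C; viability read as ATP content by CellTiter-Glo luminescence.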
MCF10A rerep: induces DNA re-replication in MCF 10a normal breast cells. MCF 10A DNA re-replication, Hoechst nuclear intensity, 48 h. Potency, µM (highest dose often 46.1 µM), without a hit: at the highest dose activity, positive = re-replication, usual class: activators. 350,000 compounds, 2.9% hits; note: potency is the fitted concentration of half-maximal effect; % of control where 0% means no effect; nearly all actives have a fitted effect of over 50% in size
IL1B secr inh: inhibitors of inflammasome signaling (IL-1 beta secretion); 360,000 compounds, 4.7% hits; THP-1 LPS/ATP IL-1B secretion, AlphaLISA, 16 h; stronger effect = lower value; activity change, % at 57.5 µM; in the data active = activity change below about -50%; inconclusive = mostly about -30% to -49%; note: % is set by controls: 0 for no effect and ±100 for the full control effect
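Secreted IL-1B measured by AlphaLISA bead assay after 16 h compound exposure of THP-1 cells; compounds (final up to 57.5 uM) added 1 h before LPS (250 ng/mL) and ATP (1.25 mM) stimulation; lower signal means less secretion.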
Chronic BCR inh: chronic active BCR signaling inhibition; 340,000 compounds, 0.05% hits; Potency, µM (series often up to 46.1 µM), for the others: at the top dose activity change, negative = inhibition, actives largely listed as inhibitors; ABC-DLBCL IkBa-CBG/CBR reporter, luminescence ratio, 4 h; AID 493014; active = well fitted inhibition curve with a large enough effect in the signal ratio, with a control signal flat, not every such curve was filed as active; inconclusive = small, poorly fitted or top-dose-only effect, or effect the other way, or a change in a side signal; the % refers to the signal ratio;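 note: potency is the fitted concentration of half-maximal effect; plate controls were basal doxycycline-induced cells for no effect and cells given 10 µM MG132 for full effect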
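Cell line TMD8 (human ABC DLBCL), stably expressing tet-inducible CBG68-IkBa fusion and CBR; IMDM/0.5% FBS; cpd up to 46 uM; dox induction, 4 h, 37C/5% CO2; dual luminescence; green/red ratio; MG132 control.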
SW480 rerep: induces DNA re-replication in SW480 colon adenocarcinoma cells; SW480 DNA re-replication, Hoechst DNA content imaging, 48 h; Potency, µM (series often up to 46.1 µM), inactives show at the highest dose re-replication activation, hits mostly activators; 340,000 compounds, 1.8% hits; AID 624297; note: potency is the fitted concentration of half-maximal effect; % of control where 0% means no effect; nearly all actives have a fitted effect of over 55% in size
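First, 250 cells per well were seeded. Next, compound or vehicle (23 nL) was pinned in, plates sat 48 hr at 37 C. Finally Hoechst was added for 40 min before fluorescence scanning.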
TDP1 cell noCPT: qHTS for Inhibitors of human tyrosyl-DNA phosphodiesterase 1 (TDP1): qHTS in cells in absence of CPT. DT40 Tdp1-/- hTDP1 cells, no CPT, ATP luminescence, 48 h. Potency, µM (top dose mostly 46.2 µM), for inactives: at the top dose activity change, negative = growth inhibition, usual class: inhibitors. 420,000 compounds, 15% hits; note: potency is the fitted concentration of half-maximal effect; % is set by controls: 0 for no effect and ±100 for the full control effect; nearly all actives have a fitted effect of over 55% in size
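Stably hTDP1-transfected Tdp1-null chicken DT40 cells were treated with library compounds minus camptothecin and grown for at least 48 hr at 37 °C, after which cellular ATP was quantified by luminescence.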
An asterisk follows results filed as active; ? = inconclusive; . = not tested or not shown; ! = not confirmed by another sample; [ ] = another dose, or the depositor's remark. Unless noted, calls come from the whole dose curve; as a rule, active = well fitted curve in the direction sought with a large enough effect; inconclusive = small, poorly fitted or top-dose-only effect, or another doubt; inactive = no such curve, though single readings can be large; an effect the other way counts as inactive or inconclusive.

SMILES	DT40 TDP1 CPT	MCF10A rerep	IL1B secr inh	Chronic BCR inh	SW480 rerep	TDP1 cell noCPT
O=C(c1ccc([N+](=O)[O-])cc1)N1CCN(Cc2ccccc2[N+](=O)[O-])CC1	?	16%	-27	?	-2%	?
O=C(CBr)c1ccc(Oc2ccc(C(=O)C[n+]3cccc(Br)c3)cc2)cc1	?	.	.	.	.	16µM*
O=C(CN1CCN(c2ccccc2)CC1)Nc1cccc(C(F)(F)F)c1	1%	-14%	14	0%	-3%	-13%
O=C(COC(=O)c1cc([N+](=O)[O-])ccc1NCCO)Nc1cccnc1Cl	-22%	-9%	10	-5%	2%	?
CC(C)Cc1ccccc1S(N)(=O)=O	-7%	4%	14	2%	-8%	-7%
Cc1ccc2nc(NC(=O)c3ccc(OCC4CCCO4)cc3)sc2c1 (stereo not drawn)	13µM*	21%	-110*	?	-2%	15µM*
Cc1ccc(CCNC(=O)CN2CCN(Cc3ccc(Cl)cc3)C2=O)cc1	-25%	.	.	.	.	?
CCCN(CCC)C(=O)c1cn(CC)c2ccc(S(=O)(=O)N3CCCCC3)cc2c1=O	-10%	1%	-19	8%	11%	10%
CC(C)CC(=O)/C(=C\c1ccc(Cl)cc1Cl)n1cncn1	2.9µM*	4.6µM*	-104*	?	6.5µM*	1.8µM*
Cc1cccc(C(=O)Nc2sc3c(c2C(=O)NC(C)C)CCCC3)c1	?	.	.	.	.	15µM*
FC(F)(F)c1ccccc1-c1ccc2nncn2c1	-20%	.	4	.	.	-13%
COC(=O)C1CCN(Cc2ccc3c(c2)CN(C(=O)c2cc(C)nc(C)n2)CCO3)CC1	8%[9.04 µM]	.	.	.	.	-9%
OC(COCC(F)(F)C(F)(F)C(F)(F)C(F)F)Cn1c2ccc(Cl)cc2c2cc(Cl)ccc21 (stereo not drawn)	3.7µM*	18%	-97*	?	?	2.6µM*
COc1cc(NC(=O)C2CCN(S(=O)(=O)c3c(C)noc3/C=C/c3c(C)cc(C)cc3C)CC2)cc(OC)c1	13µM*	.	.	.	.	-96%
COc1cc(OC)c(C#N)c(S(=O)(=O)Cc2ccccc2)c1	-2%	2%	-21	1%	-7%	-9%
CC(=O)Nc1cccc(NC(=O)COc2ccccc2C)c1	12µM*	5%	-5	-18%	15%	-70%
Cc1ccc(N2CC(C(=O)N3CCC(C(=O)Nc4nnc(C(C)(C)C)s4)CC3)CC2=O)cc1 (stereo not drawn)	1%	0%	?	5%	-39%	?
O=S(=O)(c1ccc(Cl)s1)N1CCN(c2ncccn2)CC1	-21%	18µM*	29	2%	7%	?
COC(=O)[C@@H]1CCCN1C(=O)c1c(OC)cc(=O)n2c1CCN(Cc1cc(OC)ccc1F)CC2	-2%	.	.	.	.	-23%
O[C@H]1C[C@H](c2ccc(Cl)cc2)N(CC2CCCCC2)C[C@@H]1n1cc(-c2ccc(F)cc2)nn1	?	.	15	.	.	?
Cc1ccc(NC(=O)COCC(=O)Nc2ccc(F)cc2)cc1	18µM*	-2%	50	1%	-9%	21µM*
COc1ccccc1CNc1ncnc2sc(C(=O)N(C)C(C)C)c(C)c12	-4%[9.04 µM]	.	.	.	.	?
O=C(N1CCN=C1SCc1cccnc1)C12CC3CC(CC(C3)C1)C2	?	?	.	?	0%	15µM*
CN(C)c1ccc(/C=C(/NC(=O)c2ccccc2)C(=O)NCCN2CCOCC2)cc1	35%	0%	-6	-8%	0%	5%
COc1ccc(C)cc1NC(=O)C1CCN(C(=O)c2ccc(C(C)(C)C)cc2)CC1	?	28%	-16	7%	8%	18µM*
SMILES	DT40 TDP1 CPT	MCF10A rerep	IL1B secr inh	Chronic BCR inh	SW480 rerep	TDP1 cell noCPT
Cc1ccc(-n2cc(CN(C)Cc3nccn3C)c(-c3ccc(F)cc3)n2)cc1	?	?	-139*	17%	-2%	?
CCC(C(=O)O)n1c2ccccc2c2cn[nH]c(=O)c21 (stereo not drawn)	?	-11%	16	9%	-30%	1%
C=C1CC[C@H](O)C/C1=C/C=C1\CCC[C@]2(C)C([C@H](C)CCCC(C)(C)O)CC[C@@H]12 (stereo partly drawn)	0.046µM*!	.	.	.	.	0.021µM*!
Cc1ccc(S(=O)(=O)N2CCC(=O)CC2c2ccccc2)cc1 (stereo not drawn)	-1%	18%	18	.	2%	-29%
COc1ccc(Cl)cc1NC(=O)C(=O)NCc1ccncc1	-16%	1%	-52*	1%	23%	-27%
COc1ccc(-c2cc(=O)n(-c3nc4ccccc4[nH]3)[nH]2)cc1	35µM*	18µM*	55	5%	?	-78%
Cc1cccc2cc(C#N)c(NCCCNS(=O)(=O)c3ccc(Cl)cc3)nc12	18µM*	?	-24	7%	16µM*	?
COc1ccc(CCC(=O)N2c3ccccc3N=C(c3ccc(C(F)(F)F)cc3)C2C(=O)NC2CCCC2)cc1 (stereo not drawn)	?	.	-5	.	.	18µM*
CSc1ccc(NC(=O)Nc2cccn(Cc3ccccc3F)c2=O)cc1	?	18%	-68*	?	?	26µM*
COc1ccc(-n2nc3c(N4CCC(C(=O)NCCc5ccccc5C)CC4)nnc(C)c3c2C)cc1	?	9.2µM*	-83*	0%	?	16µM*
CN(C)c1ccc(C(=O)N2CCCC(Cn3cc(C(=O)N4CCCC4)nn3)C2)cc1 (stereo not drawn)	1%	.	.	.	.	-11%
C=C[C@@H]1c2cc(C)ccc2N(S(=O)(=O)c2ccc(C)cc2)[C@H](c2ccccc2)C1(C#N)C#N	7.9µM*	1%	66	-9%	26%	10µM*
Cc1ccc(NC(=O)c2ccc(C(=O)c3ccccc3)cc2)nc1	18µM*	1%	-14	-11%	?	?
COc1ccc(NC(=O)CSc2cc(C)ccc2C)cn1	?	1%	-22	6%	-5%	16µM*
CCCc1cc(=O)[nH]c(SCC(=O)Nc2sc3c(c2C(N)=O)CCCC3)n1	-26%	12%	18	-6%	-3%	-25%
N#CC1=C(N)N2C(=C(C#N)C13CCN(Cc1ccccc1)CC3)Nc1ccccc12	-30%	29%	10	?	12%	-28%
Cn1c(C(=O)NC2CCCCC2)cc2c(=O)n(C)c3ccccc3c21	?	?	-6	?	1%	16µM*
Cc1cc(C)cc(NC(=O)C2C3C=CC4(O3)C2C(=O)N(CCCN2CCCC2)C4C(=O)NC2CCCC(C)C2C)c1 (stereo not drawn)	-24%	0%	?	?	-4%	?
COc1ccc(CCN(C)Cc2cccc3ccccc23)cc1OC	?	?	-16	-4%	-69%	-25%
